High-throughput results deposited in PubChem by National Center for Advancing Translational Sciences (NCATS).
Pf growth 96h: P. falciparum growth inhibition at 96 hours; P. falciparum luciferase reporter growth, 96 h; Potency, µM (doses to about 28.7 µM), for the others: at the highest dose activity change, negative = inhibition, hits mostly inhibitors; actives 6.9% (n = 320,000); note: % is set by controls: 0 for no effect and ±100 for the full control effect
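Luminescence readout: decreased luciferase signal marks inhibited growth of reporter-expressing P. falciparum in infected red cells (2% hematocrit, 0.05% parasitemia final), exposed to compound two generations (96 h, 37 C, 5% CO2).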
Pf growth 48h: inhibits P. falciparum growth in the first generation, 48 h. P. falciparum luciferase growth in erythrocytes, 48 h. Potency, µM (highest dose often 28.7 µM), inactives show at the highest dose activity change, negative = inhibition, hits mostly inhibitors. actives 5.9% (n = 310,000). AID 504832; note: % is set by controls: 0 for no effect and ±100 for the full control effect
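Growth was read as firefly luciferase luminescence after a 48 h, 37 C, 5% CO2 exposure of compounds to reporter-bearing P. falciparum cultures (0.1% parasitemia, 2% hematocrit final) in Albumax-supplemented RPMI 1640.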
NS1 inh: inhibitors of influenza NS1 protein function; Potency, µM (highest dose often 46.1 µM), inactives show top-dose activity, positive = more growth; actives 0.4% (n = 270,000); calls by dose curve; note: actives are rising curves; nearly all actives have a fitted effect of over 50% in size
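Read-out: OD600 growth recovery of NS1-expressing budding yeast. Cells grown overnight at 30C in -URA glucose medium, washed, resuspended and diluted 1:100 in 2% galactose assay medium, pH 6.0. Same strain lacking NS1 served as positive control.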
AMA1-RON2 inh: AMA1-RON2 (P. falciparum) interaction inhibition. AID 720542. Potency, µM (titrated, usually from 58.2 µM), for inactives: at the top dose activity change, negative = inhibition, hits mostly inhibitors. AlphaScreen AMA1-biotinylated RON2 peptide binding. actives 0.2% (n = 360,000);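 note: 0% = vehicle wells and -100% = peptide control; nearly all actives have a fitted effect of over 45% in size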
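AMA1 (3D7) with his tag at 25 nM final met compounds first, then biotinylated RON2 peptide at 25 nM; detection used donor plus acceptor beads, 10 µg/mL apiece, read by AlphaScreen after 30 min at room temperature.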
Sm TGR inh: inhibitors of Schistosoma mansoni thioredoxin glutathione reductase | Q962Y6 | purified TGR, DTNB reduction, TNB absorbance 405 nm | Potency, µM (highest dose often 114 µM), without a hit: at the top dose activity change, negative = inhibition, most hits filed as inhibitors | AID 485364 | actives 3% (n = 360,000); note: % is set by controls: 0 for no effect and ±100 for the full control effect; nearly all actives have a fitted effect of over 60% in size
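TGR 20 nM + NADPH 100 uM (dispensed conc.), cpd preinc 15 min RT; start with NADPH (500 uM addition) then DTNB (15 mM addition). Kinetic TNB absorbance, 405 nm filter. Four-parameter Hill fit across titration.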
* marks the source's active call; other numbers are inactive results; ? = inconclusive; . = no result given; [ ] = another dose, or the depositor's remark. In the library only some 11% were active in any assay of this set; here they are far more common. Unless noted, calls come from the whole dose curve; as a rule, active = well fitted curve in the direction sought with a large enough effect; inconclusive = small, poorly fitted or top-dose-only effect, or another doubt; inactive = no such curve, though single readings can be large; an effect the other way counts as inactive or inconclusive. Potency is the fitted concentration of half-maximal effect.

SMILES	Pf growth 96h	Pf growth 48h	NS1 inh	AMA1-RON2 inh	Sm TGR inh
O=C(CCN1C(=O)/C(=C/c2ccccc2F)SC1=S)N[C@@H](CO)Cc1ccccc1	?	13%	-12%	-3%	-34%
CCNC(=O)NC(=O)CSc1ccc(S(=O)(=O)N2CCCCC2)cn1	5.2µM*	?	.	-2%[11.6 µM]	-34%
CCC(=O)Nc1nc2ccccc2n1Cc1ccc(Cl)cc1	106%	?	-50%	108%	0%
O=C(CSc1ncn[nH]1)NCCOc1ccccc1	-2%	13%	5%	-3%	-6%
CC(=O)Cc1nsc(Nc2ccc(F)cc2)n1	10µM*	2%	.	14%	-12%
O=S(=O)(c1ccc(OCC(O)CNC23CC4CC(CC(C4)C2)C3)c(Cl)c1)N1CCOCC1 (stereo unspecified)	?	10µM*	11%	-6%	13%
CCN(CC)CC(=O)Nc1cccc(S(=O)(=O)N2CCCC2)c1	-4%	103%	7%	-21%	6%
O=S(=O)(c1ccc(F)cc1)N1CCN(c2ncccn2)CC1	4%	2.1µM*	-66%	-16%	8%
CCN1CCN(c2cc(C)c3cc(NC(=O)c4cccc(OC)c4)ccc3n2)CC1	2.1µM*	?	1%	-8%	2%
COc1ccc(C(C)C)cc1S(=O)(=O)N1CCN(c2ccccc2)CC1	9%	?	-8%	-28%	13%
COc1ccc(N2CC(C(=O)NC3CCCCC3)CC2=O)cc1 (stereo unspecified)	31%	29%	-7%	-11%	-9%
CN(C)/C=C/C(=O)c1nn(-c2ccc(F)cc2)ccc1=O	33%	-6%	3%	-1%	4%
CCN(Cc1nc2cc(Cl)ccc2c(=O)[nH]1)C(=O)c1nn(C)c(=O)c2ccccc12	?	8.3µM*	.	24%[11.6 µM]	10%
O=c1cc(-c2cccc(F)c2)[nH]c2ccccc12	?	?	-5%	12%	-8%
O=C(NCCCN1CCOCC1)c1ccc2c(c1)N(Cc1ccc(F)cc1)CCS2	?	?	-2%	-4%	-4%
Cc1ccc(OCCCC(=O)Nc2ccc(Cl)c(S(=O)(=O)N3CCOCC3)c2)cc1	10µM*	?	.	-6%	-2%
Cc1sc2ncn(CC(=O)OC(C)C)c(=O)c2c1C	-10%	.	8%	.	3%
Cc1ccc(-c2ccccc2NC(=O)CCl)o1	?	?	-30%	-3%	32µM*
COc1ccc(CCN(C(=O)C(F)(F)F)C(C(=O)NC2CCCCC2)c2cccs2)cc1 (stereo unspecified)	?	9.3µM*	-1%	0%	-8%
COc1cc(/C=C/C(=O)O)ccc1OS(=O)(=O)c1c(C)cc(C)cc1C	-18%	-11%	.	-1%	?
CCCC(=O)N1CCN(c2nc(CC(C)C)c3c(c2C#N)CCC3)CC1	0%	2.6µM*	-73%	7%	0%
CCc1ccc(-c2nc(CS(=O)CC(=O)NCc3cccnc3)c(C)o2)cc1 (stereo unspecified)	-10%	43%	?	-1%	40µM*
O=c1ccc2c(o1)/C(=C/C=C(Cl)Cl)CCC2	?	0%	?	3%	22µM*
Cc1ccc(-c2ccc(CCC(=O)O)n2-c2ccc(C(=O)O)cc2)cc1	7%	20%	5%	-5%	14µM*
COCCn1c(C)cc(O)c(C(c2ccccc2)N2CCN(C)CC2)c1=O (stereo unspecified)	.	.	.	.	6.3µM*
SMILES	Pf growth 96h	Pf growth 48h	NS1 inh	AMA1-RON2 inh	Sm TGR inh
O=C(NC1CCCC1)C(c1ccc(F)cc1)N(Cc1ccc(F)cc1)C(=O)c1ccn[nH]1 (stereo unspecified)	92%	-5%	19%	14%	-15%
COc1cc(S(=O)(=O)Nc2cccc3cn[nH]c23)c(OC)cc1C	2.9µM*	10µM*	-17%	0%	-5%
CC(C)n1cc(CN2CCN(CCc3ccccc3)C(CCO)C2)cn1 (stereo unspecified)	15µM*	16%	-2%	-14%	-11%
COc1ccccc1NC(=O)c1cc(S(=O)(=O)N(C)C2CCCCC2)ccc1F	.	.	.	.	12%
O=C(C#Cc1ccccc1)c1ccco1	-17%	-30%	-128%	-5%	0.89µM*
O=C1NC(Cc2ccccc2)c2nc3ccccc3c(=O)n2-c2ccc(Cl)cc21 (stereo unspecified)	49%	-8%	.	.	4%
CCCCCc1ccc(OCCC[n+]2ccccc2)c(CCCCC)c1	?	1.9µM*	-38%	-1%	4%
COC1(C(F)(F)F)NC(=O)N(c2ccc(F)cc2)C1=O (stereo unspecified)	.	.	.	.	0%
O=S(=O)(c1ccccc1)c1nc(-c2cccs2)oc1NCCCn1ccnc1	187%	0%	-9%	-13%	?
CCOC(=O)C1=C(CSc2nc3c(cc2C#N)CN(C)CC3)OC(N)=C(C#N)C1c1ccccc1 (stereo unspecified)	-27%[5.75 µM]	?	9%	-16%	?
O=c1c(-c2ccc(Cl)cc2)c(C(F)(F)F)oc2c(CN3CCCCC3)c(O)ccc12	.	.	.	.	16%
C=CCN1C(=O)c2ccc(C(=O)N(C)Cc3ccc(C)o3)cc2C1=O	16%	4%	.	81%	50µM*
CCCCn1c2nc3ccccc3nc2c2c(=O)n(C(C)CC)cnc21 (stereo unspecified)	9%	19%	-3%	37%	0%
COc1ccc(-c2c(-c3ccc(O)cc3O)n[nH]c2C)cc1OC	?	.	?	31%	13%
CN1CCN(C(=O)/C(=C/c2cn(S(=O)(=O)N(C)C)c3ccccc23)NC(=O)c2ccccc2)CC1	12µM*	?	0%	-5%	0%
Cc1cccc(OCC(=O)OCC(=O)NCC2CCCO2)c1C (stereo unspecified)	-7%	-16%	.	-5%	-10%
O=C(CCl)Nc1cc(S(=O)(=O)N2CCCCCC2)ccc1Cl	?	-13%	-28%	12%	16µM*
Cc1ccccc1OCCNCC(C)O (stereo unspecified)	13µM*	1%	2%	?	-1%
N#C/C(=C\c1ccc(F)cc1)c1nc(-c2ccc(-c3ccccc3)cc2)cs1	.	.	.	.	-116%
COc1cccc(CN(C(=O)c2ccccc2Br)C2CCS(=O)(=O)C2)c1 (stereo unspecified)	?	-12%	-5%	11%	5%
COc1ccc(S(=O)(=O)N2CCOCC2)cc1NC(=O)CSc1cccc[n+]1[O-]	0%	63%	-1%	4%	?
CCOC(=O)Cc1csc(NC(=O)CCCCCN2C(=O)c3cccc4cccc(c34)C2=O)n1	.	.	.	-14%	.
